# PubChem BioAssay AID651699 (Sanford-Burnham Center for Chemical Genomics, 2012)
# The campaign covered roughly 360,000 compounds. About 2,100 (0.58%) were called active. The sample as a whole holds a higher share of actives than the screen did. Unmarked numbers belong to inactive results. No stated cut-off is given here; in the data, active means inhibition above about 36%; inactive means the rest.
# Target: NEDD8-conjugating enzyme Ubc12 (Homo sapiens) + NEDD8-activating enzyme E1 regulatory subunit (Homo sapiens) (UniProt P61081+Q13564)
# Sequence (P61081 whole entry, looked up): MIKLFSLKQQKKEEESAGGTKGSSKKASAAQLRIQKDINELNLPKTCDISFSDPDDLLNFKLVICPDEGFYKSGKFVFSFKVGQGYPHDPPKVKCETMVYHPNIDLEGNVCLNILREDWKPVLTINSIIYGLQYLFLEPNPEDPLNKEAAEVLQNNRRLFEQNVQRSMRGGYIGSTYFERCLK
# Sequence (Q13564 whole entry, looked up): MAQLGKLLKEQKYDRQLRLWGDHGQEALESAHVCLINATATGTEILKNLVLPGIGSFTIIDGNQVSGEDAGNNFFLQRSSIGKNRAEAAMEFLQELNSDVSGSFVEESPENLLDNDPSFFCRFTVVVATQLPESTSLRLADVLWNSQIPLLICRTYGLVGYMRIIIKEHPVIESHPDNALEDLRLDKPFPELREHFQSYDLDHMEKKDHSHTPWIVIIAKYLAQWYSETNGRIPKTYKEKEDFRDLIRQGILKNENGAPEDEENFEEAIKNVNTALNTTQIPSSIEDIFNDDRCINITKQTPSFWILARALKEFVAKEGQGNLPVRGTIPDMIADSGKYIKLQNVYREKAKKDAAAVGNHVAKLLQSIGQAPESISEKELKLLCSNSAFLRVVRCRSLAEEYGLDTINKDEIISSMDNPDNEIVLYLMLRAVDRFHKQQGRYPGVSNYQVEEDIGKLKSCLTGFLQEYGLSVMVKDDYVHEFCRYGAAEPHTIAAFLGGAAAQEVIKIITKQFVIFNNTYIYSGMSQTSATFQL
# Test: NEDD8 transfer onto cullin, blockade – biochemical, TR-FRET, uHTS, NAE and Ubc12, primary screen (AID 651699)
# Details: TR-FRET cullin neddylation, at 25 µM, active compounds read high
row,Compound,inhibition
1,Cc1ccc(C2CC(c3cccc(NS(C)(=O)=O)c3)=NN2S(C)(=O)=O)cc1 (centres undefined),7.24%
2,CCOC(=O)C1(Cc2ccccc2C)CCCN(C(=O)CCc2c(C)noc2C)C1 (centres undefined),3.81%
3,C[C@H](O)[C@@H]1C(=O)N2CCc3c([nH]c4ccccc34)[C@@H]2C[C@@H]1N(C)C(=O)Nc1ccc(F)cc1,50.2% (active)
4,Cc1ccc(O)c(/C=N/NC(=O)COc2ccc3c(C)cc(=O)oc3c2)c1,17%
5,O=C(CCN1C(=O)C2C3CCC(C3)C2C1=O)Nc1ccc(Cl)cc1Cl (centres undefined),5.46%
6,CCOc1ccc(NC(=O)C2CCCN(C(=O)Nc3ccccc3)C2)cc1 (centres undefined),-6.95%
7,NS(=O)(=O)c1ccc2nc(NC(=O)CS(=O)(=O)c3ccc(F)cc3)sc2c1,1.17%
8,COc1ccc(CNC(=O)[C@@H]2CC=C[C@@H]3CCN(C4CC4)C(=O)[C@@H]32)cc1,4.74%
9,Cc1ccc(-n2c(SCC(=O)Nc3ncc(Cl)cc3Cl)nc3ccccc32)cc1,3.23%
10,COc1cc2c(cc1CNC[C@H]1O[C@@H](n3cnc(C(N)=O)n3)[C@H](O)[C@@H]1O)OCO2,0.3%
11,CCOC(=O)C1=C(N)N2C(=O)C(C)SC2=C(C(=O)OCC)C1c1cc(OC)c(OC)c(OC)c1 (centres undefined),-1.53%
12,CCOc1ccc2[nH]c(=O)c(C(c3nnnn3CCOC)N3CCOCC3)cc2c1 (centres undefined),46% (active)
13,COc1ccc(/C=C(/NC(=O)c2ccccc2)C(=O)Nc2cccc(C(=O)O)c2)cc1,-5.87%
14,COc1cc(C2C(C(=O)c3cccs3)=C(O)C(=O)N2CCN2CCOCC2)ccc1OCCC(C)C (centres undefined),-13.5%
15,O=C(NC1CC1)C(Cc1ccccc1)NS(=O)(=O)c1ccccc1F (centres undefined),-5.68%
16,CC(=O)NS(=O)(=O)c1ccc(N/C(N)=N/c2nc(C)cc(C)n2)cc1,-11.7%
17,COc1cccc(/C=N/NC(=O)C(=O)N2CCCC2)c1,-14.6%
18,Cc1cnc(CN(C)C(=O)C2CCC(=O)N(CCc3cccc(F)c3)C2)[nH]1 (centres undefined),-3.06%
19,CC(C(=O)NC1CCCC1)N1CCN(S(=O)(=O)c2ccccc2Cl)CC1 (centres undefined),-0.01%
20,CCCCCn1c(=O)c(C(=O)OCC)c(Cl)c2ccccc21,4.01%

row,Compound,inhibition
1,CCOc1ccc2nc(NCCNC(=O)C(C)(C)C)c(C)cc2c1,42.5% (active)
2,O=C(O)c1ccc2c(=O)n3c(nc2c1)/C(=C/c1ccc(OC(F)F)cc1OC(F)F)CC3,41% (active)
3,CCOC(=O)N1CCC(NC(=O)CN2C(=O)COc3ccc(C(C)(C)C)cc32)CC1,-0.68%
4,OCC[C@H]1C[C@H](O)[C@@H](O)[C@]2(Cc3ccccc3CO2)O1,-28.9%
5,CC(C)(C)NS(=O)(=O)CC12CCC(CC1=O)C2(C)C (centres undefined),4.11%
6,Cc1ccnc(NC(=O)C(C)N2C(=O)c3ccccc3C2=O)c1 (centres undefined),9.23%
7,CCN(/N=C/c1ccccc1)c1cc(=O)n(C)c(=O)[nH]1,14.3%
8,COc1ccc(-c2cc(C(=O)N(C)CC(=O)Nc3ccccc3Cl)c3ccccc3n2)cc1OC,46.6% (active)
9,CCN(CC)c1ccc(/C=N/Nc2nc(C)cc(=O)[nH]2)cc1,42% (active)
10,CCOC(=O)c1cnn(Cc2ccccc2Cl)c1N,4.25%
11,Cc1cc(C)c(C=NNc2nc3c([nH]2)c(=O)n(C)c(=O)n3C)c(C)c1,39.2% (active)
12,CCN1CCCC1CNc1ncnc2c1[nH]c1ccc(F)cc12 (centres undefined),37% (active)
13,COc1cc(S(=O)(=O)N2CCOCC2)ccc1NC(=O)COc1ccc(N(C)S(=O)(=O)c2ccc(C)cc2)cc1,-8.3%
14,Cc1cc(=O)[nH]c(Nc2cccc(Br)c2)n1,-6.28%
15,O=C(CNC(=O)c1ccc(Br)o1)NCC1CCCO1 (centres undefined),10.6%
16,CC1(C)S[C@@H]2[C@H](NC(=O)COc3ccccc3)C(=O)N2C1C(=O)OCc1ccccc1 (some centres undefined),3.84%
17,O=C(N/N=C/c1ccoc1)c1ccc(Cl)cc1Cl,1.29%
18,COc1ccc2oc(C(=O)OCC(=O)N(CC(C)C)c3c(N)n(Cc4ccccc4)c(=O)[nH]c3=O)c(C)c2c1,44.4% (active)
19,Cn1c(=O)c(Sc2ccc(Cl)cc2)c(O)c2ccccc21,-5.74%
20,Clc1cccc(Cc2c(-c3cccc(Cl)c3)nc3ccc(Cl)cn23)c1,-36.7%

row,Compound,inhibition
1,O=C(c1ccc(Cl)cc1)N1N=C(c2ccccn2)CC1(O)C(F)(F)F (centres undefined),46% (active)
2,CCOCCCNC(=O)C(NC(=O)CNC(=O)c1ccccc1)c1ccc(OC)cc1 (centres undefined),0.37%
3,C=CCn1c(COc2ccc(F)cc2)nnc1SCC(=O)Nc1cccc(S(N)(=O)=O)c1,5.06%
4,O=C(Nc1ccc(-c2cscn2)cc1)C1CCCN(Cc2ccc(CO)o2)C1 (centres undefined),5.08%
5,CC(C)=CCc1ccc(O)c(=O)cc1C(C)C,1.77%
6,COc1ccc(CNC(=O)CN(c2ccc(OC)c(Cl)c2)S(=O)(=O)c2ccc(C)cc2)cc1,8.36%
7,COC(=O)Cn1c(=NC(=O)CSCC(=O)Nc2cc(C)on2)sc2ccccc21,6.58%
8,Cc1cccc(N)c1SC1CCCCC1O (centres undefined),6.45%
9,CN(CC(=O)Nc1cccc2c1CCCC2)S(=O)(=O)c1ccc(Cl)cc1,7.5%
10,COC(=O)C1=CN(C)C=C(C(=O)OC)C1c1ccc(Cl)cc1Cl,42.5% (active)
11,CSCCC(NC(=O)c1ccc(Cl)cc1Cl)C(=O)NNC(=O)c1csc(N2CCOCC2)n1 (centres undefined),31%
12,CCN(CC(=O)Nc1c(F)cccc1F)C(=O)c1cnc(C)cn1,-6.81%
13,CCOc1ccc(NC(=O)CN(C)C(=O)Cc2sc(C)nc2-c2ccc(F)cc2)cc1OCC,-1.44%
14,CC(C)OC(=O)c1ccc(COc2ccc3ccc(=O)oc3c2)o1,32.9%
15,CCC(CC)C(=O)N1CC(=O)Nc2ccc(Br)cc2C1c1ccccc1 (centres undefined),-1.94%
16,COC(=O)c1sc(-c2ccc(C(C)(C)C)cc2)cc1NC(=O)/C=C/C(=O)O,-17%
17,CCOCCCNC(=O)C(NC(=O)CNC(=O)c1ccccc1)c1ccc(C)cc1 (centres undefined),2.03%
18,C/C(=N\Nc1nc(N2CCOCC2)nc(N2CCOCC2)n1)c1ccc([N+](=O)[O-])cc1,-9.47%
19,CC(=O)c1ccc(NC(=O)c2ccc(-n3cncn3)c([N+](=O)[O-])c2)cc1,-41.9%
